Compounds with a hit are over-represented: about 2.9% of the library has one in this group of screens.
DRD3 agonist – agonists of human D3 dopamine receptor; D3R DiscoveRx beta-arrestin cells, luminescence, 90 min; 410,000 compounds, 0.58% hits; max activation, %; AID 652048; in the data active = max activation above about 30%; also: 0% is about no effect
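Agonist mode: compounds and dopamine controls were applied to plated cells for 90 min at 37 degrees C after an overnight attachment at 1500 cells/well. Luminescent read-out followed 30 - 60 minutes at room temperature with DiscoveRx detection reagent.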
IDH1 R132H inh – inhibitors of human mutant IDH1 R132H; O75874; IDH1-R132H enzyme, NADPH consumption, diaphorase/resazurin fluorescence; Potency, µM (titrated, usually from 76.6 µM), without a hit: at the highest dose activity change, negative = inhibition, hits mostly inhibitors; 390,000 compounds, 0.093% hits; AID 602179; also: potency is read from the fitted curve at half-maximal effect; % is scaled to controls: 0 for no effect and ±100 for the full control effect; nearly all actives have a fitted effect of over 65% in size
Target sequence (O75874 whole entry R132H, stated change not applied): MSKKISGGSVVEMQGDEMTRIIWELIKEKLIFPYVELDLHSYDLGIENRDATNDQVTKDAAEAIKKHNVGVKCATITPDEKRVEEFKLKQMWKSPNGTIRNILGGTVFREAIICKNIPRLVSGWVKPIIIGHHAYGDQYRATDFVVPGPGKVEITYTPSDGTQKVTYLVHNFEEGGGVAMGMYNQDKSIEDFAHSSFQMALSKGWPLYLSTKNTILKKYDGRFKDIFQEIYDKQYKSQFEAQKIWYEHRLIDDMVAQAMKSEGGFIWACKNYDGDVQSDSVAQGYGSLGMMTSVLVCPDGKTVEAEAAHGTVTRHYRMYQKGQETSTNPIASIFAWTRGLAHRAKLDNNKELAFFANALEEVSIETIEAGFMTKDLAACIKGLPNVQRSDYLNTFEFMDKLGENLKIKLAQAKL
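IDH1-R132H (0.5 ug/mL) preincubated 30 min with compound, then NADPH (0.016 mM) and alpha-KG (2 mM) added; 80 min at RT, pH 7.5. Remaining NADPH coupled via diaphorase/resazurin to fluorescence (540/590 nm); concentration-response curves normalized to no-enzyme control.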
B2AR arrestin – beta2AR (human) beta-arrestin recruitment activity | Potency, µM (titrated, usually from 46.1 µM), without a hit: at the top dose activation, hits mostly activators | P07550 | beta-arrestin recruitment to beta2AR, cell-based reporter | 330,000 compounds, 0.02% hits;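 also: potency is read from the fitted curve at half-maximal effect; 0% = DMSO controls and full agonism = EC100 isoproterenol or metaproterenol; nearly all actives have a fitted effect of over 65% in size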
Integrin act MD – activates integrin-mediated alleviation for muscular dystrophy. alpha7betagal myoblasts, beta-gal FDG fluorescence, 48 h. Potency, µM (doses to about 38.3 µM), inactives show at the top dose activation, actives largely listed as activators. 350,000 compounds, 0.064% hits;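 also: potency is read from the fitted curve at half-maximal effect; 100% = response of the positive control SU9516; nearly all actives have a fitted effect of over 60% in size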
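alpha7betagal+/- myoblasts (passage 13, 250/well) treated 48 h at 37C with compounds at 1:260 dilution of DMSO stock. Lysed, then beta-galactosidase activity read as FDG fluorescence (ex 480/em 540) after 30 min, with pre-read for autofluorescence.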
DRD3 antagonist – D3 dopamine receptor (human) antagonism. D3R cells, DiscoveRx beta-arrestin luminescence, antagonist mode; stronger effect = lower value. max response, negative = inhibition, %. 360,000 compounds, 2.5% hits; in the data active = max response below about -50%; inconclusive = no clear call, values can overlap the other calls; also: % is scaled to controls: 0 for no effect and ±100 for the full control effect
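Cells expressing the human receptor were seeded at 1500 cells/well, incubated overnight at 37 degrees C in 5% CO2, then exposed to library compounds with dopamine controls for 90 minutes at 37 degrees C before luminescent detection.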
* hit, by the source's call; ? = inconclusive; · = no result given; [ ] = remark or other dose. Unless noted, calls follow the shape of the dose curve; as a rule, active = well fitted curve in the direction sought with a large enough effect; inconclusive = small, poorly fitted or top-dose-only effect, or another doubt; inactive = no such curve, though single readings can be large; an effect the other way counts as inactive or inconclusive.

SMILES	DRD3 agonist	IDH1 R132H inh	B2AR arrestin	Integrin act MD	DRD3 antagonist
O=C(NCCc1ccc(Cl)cc1)c1cccn1-c1nnc(N2CCCCC2)s1	-7	-2%	·	·	·
Cc1cc(C)c(NC(=O)CCCN2CCOCC2)c(C)c1	1	-1%	0%	1%[7.66 µM]	-10
c1ccc(C2CNCCc3ccccc32)cc1 (configuration not stated)	-5	9%	0%	?	-15
O=C1C=C(c2ccc3c(c2)oc2ccccc23)C[C@@H](c2ccc3c(c2)OCO3)C1	-11	11%	0%	15%	8
CN1CCN(C(=S)c2ccc(Cl)cc2)CC1	0	2%	0%	5%	-87*
CC(C)C(=O)Nc1cccc(COc2ccc(CN(Cc3ccccc3)C(=O)OC(C)(C)C)cc2)c1	36*	-3%[38.3 µM]	·	6%	105
CCCCCC(=O)N(O)C1CC(=O)N(c2ccccc2)C1=O (configuration not stated)	-4	5%	0%	-10%	-86*
CCCCCCCCNS(=O)(=O)CCNCc1ccco1	37*	9%	·	-19%	-5
CC(=O)Nc1nc(C)nc(-c2ccccc2OC(C)=O)n1	31*	7%	0%	0%	18
COc1ccc(C(=O)/C=C/C(=O)N(CC(=O)NC2CCCCC2)Cc2ccccc2)c(O)c1	-31	8%	0%	35%	-115*
COc1ccccc1CNC(=O)CCCc1nnc2n(CC(C)C)c(=O)c3sccc3n12	-9	0%	·	·	·
O=C1CCSC2(C(=O)N(Cc3ccc(F)cc3)c3ccccc32)N1c1ccccc1 (configuration not stated)	7	?	·	·	·
CN(CC1CCCN(CCc2cccc(C(F)(F)F)c2)C1)C(=O)c1cc2ccccc2o1 (configuration not stated)	-21	1%	0%	-85%	-74*
CN1CCN(c2ccc(CNC(=O)C3(C)Cc4c(-c5ccccc5)ccnc4O3)cc2)CC1 (configuration not stated)	-15	·	·	·	-62*
CCN1CCN(c2ccc(NC(=O)COc3ccc(Cl)cc3C)cc2)CC1	-23	-1%	0%	-21%	-52*
Cc1cc(Br)cn2c(Cc3ccccc3)c(-c3ccc(Cl)cc3)nc12	-6	·	·	·	-19
CCc1nc2c(OCCOC)cccn2c1N(C)C(=O)c1ccc(C)cc1	-2	·	·	·	-18
CCC(=O)N1CCc2cc(Br)cc(S(=O)(=O)N3CCN(c4ccccc4OC)CC3)c21	-7	-6%	·	·	·
CN/C=C1\C(=O)C(C)(C)Oc2ccc3ccc(=O)oc3c21	2	2%	0%	3%	16
COC(=O)c1ccc(C2C(C(=O)c3cc4ccccc4o3)=C(O)C(=O)N2CCN2CCOCC2)cc1 (configuration not stated)	-8	-8%	0%	10µM*	-20
CC(=O)NC1CC2CCC(C1)N2Cc1ccc(C)cc1 (configuration not stated)	-9	-1%	0%	-7%	-4
COc1ccc(Cl)cc1N(CC(=O)N1CCN(Cc2ccccc2)CC1)S(C)(=O)=O	-9	-6%	0%	-29%	-57*
CN(C)c1cccc(CNC(=O)c2ccc3sc([C@@H]4O[C@H](CO)[C@H](O)[C@H](O)[C@H]4O)nc3c2)c1	-15	·	·	·	-101*
COc1cccc(/C=C/c2nc(C#N)c(N3CCCCC3)o2)c1	0	-12%	·	·	·
CNC(=S)NC1CC2CCCC(C1)N2Cc1ccccc1OC (configuration not stated)	-37	-2%	-1%	-10%	-62*
SMILES	DRD3 agonist	IDH1 R132H inh	B2AR arrestin	Integrin act MD	DRD3 antagonist
CSc1cccc(NC(=O)C2CCN(c3ncnc4c3nc3n4CCCCC3)CC2)c1	-19	14%	·	·	·
COc1cc(NC(=O)c2ccccc2Cl)c2ncccc2c1	-10	5%	0%	-22%	1
O=C(CCCCn1c(=O)c2ccccc2n(Cc2cccc(Cl)c2)c1=O)NCc1ccc2c(c1)OCO2	-5	13%	·	·	·
Cc1ccc(S(=O)(=O)N2CCCCC2)cc1NC(=O)CSc1nnc(C2CC2)n1C	-8	3%	0%	27%	-71*
CS(=O)(=O)c1ccc([C@@H](O)[C@@H](CO)NC(=O)C(Cl)Cl)cc1	-25	25%	0%	·	-51*
CSc1ncccc1C(=O)OCC(=O)c1ccc(C)s1	-2	0%	0%	0%	-4
COc1ccc2c(c1)c(=O)c(C(=O)c1ccc(C)cc1)cn2Cc1ccccc1F	2	-6%	·	·	·
CC(C)(C)c1nc(CN2CCCCC2)cc(CN2CCCCC2)c1O	2	9%	-1%	-59%	-72*
Cc1ccc2c(c1)NC(=O)C(CC(=O)NCCCN1CCCCC1)O2 (configuration not stated)	-3	-1%	0%	-6%	-13
CC(C)=CCc1cc([C@@H]2CC(=O)c3ccc(O)c(CC=C(C)C)c3O2)ccc1O	31*	?	·	-2%	56
CCc1ccc(CNC(=O)c2ccc3c(c2)nc2n3CCCCC2)cc1	0	-16%	·	·	·
CCOC(=O)c1ccccc1NC(=O)CSc1nnnn1C1CCCCC1	-30	6%	-1%	-33%	-77*
COCCCn1c(C)cc(C(=O)CN2c3cccc4cccc(c34)S2(=O)=O)c1C	2	-10%	0%	-51%	11
C=CCn1c(SCC(=O)N(C)C2CCS(=O)(=O)C2)nnc1-c1ccncc1 (configuration not stated)	-2	-3%	0%	21%	-54*
CC(=O)N1CCc2cc(C(=O)CN3CCN(c4ccccc4F)CC3)ccc21	-1	-4%	0%	6%	-65*
C/C(=N/NC(=O)c1cc2ccccc2cc1O)C1C(=O)c2ccccc2C1=O	0	17%	0%	8%	-56*
CN(CCCCN1CCOCC1)Cc1nc(-c2ccc3c(c2)OCO3)no1	-13	0%	-1%	19%	-23
CN1CCN(CCCN2c3ccccc3Sc3ccc(Cl)cc32)CC1	·	10%	·	·	-102*
CC(C)C1=CC2=CC[C@@H]3[C@](C)(CCC[C@@]3(C)C(=O)O)[C@H]2CC1	-10	·	·	·	·
Cc1nn(-c2ccccc2)c(N2CCCC2)c1/C=N/n1cnc2scc(-c3ccccc3)c2c1=O	-14	11%	0%	26%	-61*
COc1ccc(NC(=O)[C@H]2O[C@@H]3OC(C)(C)O[C@@H]3[C@H]3OC(C)(C)O[C@H]32)c(OC)c1	4	-28%	·	·	·
N#CC1=C(SCC(=O)NC2CC2)NC(=O)C(C#N)C12CCCCC2 (configuration not stated)	18	0%	-1%	-14%	19
CCN(CC)c1cc(Cl)nc(N)n1	0	9%	0%	-7%	3
O=C1C(CO)C(CO)C(CO)C1CO (configuration not stated)	39*	-10%	·	-2%	-6
